# Screens as filed in PubChem.
# TIM10 inh = TIM10 yeast growth inhibition; S. cerevisiae TIM10 strain growth, BacTiter-Glo luminescence, 24 h; inhibition, % at 10 µM; 330,000 compounds, 1.4% hits; AID 463195;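 active = inhibition of 40% or more at the single tested concentration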;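 note: wild-type TIM10 isogenic control strain grown at permissive 25 °C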
# SKKanGAS inh = blocks kanamycin growth of S. pyogenes SKKanGAS strain; 300,000 compounds, 1.3% hits; BacTiter-Glo, 6 h; inhibition, % at 7.5 µM;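 active = mean replicate score, as percent of positive control median, at least 50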;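 note: strain carries kanamycin resistance gene driven by streptokinase promoter and grows in 40 µg/ml kanamycin; loss of luminescence reflects streptokinase promoter inhibition or plain growth inhibition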
# PfHsp90 yeast 2 = growth inhibition of yeast expressing Plasmodium Hsp90; S. cerevisiae expressing PfHsp90, BacTiter-Glo ATP, 48 h; yeast lacking PDR1 and PDR3 efflux regulators; 310,000 compounds, 0.32% hits; inhibition, % at 9.4 µM; AID 504621;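 active = every replicate shows inhibition above about 80%, whatever the replicate mean, limit read from the data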
# tim23-1 inh = tim23-1 yeast growth inhibition; 330,000 compounds, 1.3% hits; inhibition, % at 20 µM; S. cerevisiae tim23-1 growth, BacTiter-Glo luminescence, 24 h;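 active = growth inhibition of the mutant yeast at or above 50%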;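 note: temperature-sensitive mutant grown at 25 °C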
# tim10-1 inh = tim10-1 yeast growth inhibition. S. cerevisiae tim10-1 ts strain growth, BacTiter-Glo, 24 h. inhibition, % at 20 µM. 330,000 compounds, 2.2% hits. AID 463190;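 active = inhibition of at least 40%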;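 note: mutant grown at 25 °C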
# V-ATPase pHluor = regulators of yeast V-ATPase proton transport; AID 504577; 350,000 compounds, 0.37% hits; S. cerevisiae, pHLuorin cytosolic pH fluorescence; response, % at 10 µM; in the data active = response mostly above about 7.3%, no sharp cut-off; inactive = mostly below about 5.4%; note: actives read high
# tim10-1 confirm = confirmation of tim10-1 mutant yeast growth inhibitors | S. cerevisiae tim10-1 ts strain growth, BacTiter-Glo, 24 h | 7,400 compounds, 56% hits | shares compounds with tim10-1 inh | AID 463213 | inhibition, % at 20 µM;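 active = inhibition of yeast growth at or above a set limit in either of two repeat tests at 20 µM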;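 note: tim10-1 mutant grown at permissive 25 °C to find synthetic lethal compounds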
# Numbers stand for hits; . = inactive; / = no result shown. Rows were chosen to be rich in hits. Some 4.6% of all compounds tested hit in one or more screens of this group.
SMILES,TIM10 inh,SKKanGAS inh,PfHsp90 yeast 2,tim23-1 inh,tim10-1 inh,V-ATPase pHluor,tim10-1 confirm
CCC1CCCCN1c1cc(C)nc2cc(-c3cccc(C)c3)nn12 (stereo not drawn),.,57,.,.,42,.,.
Cc1nnc(NC(=O)Oc2ccccc2)s1,.,.,.,.,.,.,/
CCOC(=O)c1cc(C(C)(C)C)oc1CNC(=O)c1c(C)oc2c1CCCC2,.,.,.,.,44,.,33
CCOC(=O)CCc1c(C)n(CC)c2cc(-c3ccccc3OC)nn2c1=O,.,.,.,.,42,.,.
Cc1ccc(NC(=S)/N=C(\N)Nc2nc(C)c3cc(C)ccc3n2)c(C)c1,.,.,.,.,50,.,37
O=C(COC(=O)CNS(=O)(=O)c1cccc(Br)c1)NC(=O)Nc1ccc2c(c1)OCCO2,/,/,.,/,/,.,/
O=C(Cc1ccc(S(=O)(=O)N2CCCCC2)s1)Nc1ccc(F)c(F)c1,.,.,.,.,47,.,.
NS(=O)(=O)c1ccc(CCNC(=O)CSc2nc3ccccc3c(=O)n2CC2CCCO2)cc1 (stereo not drawn),.,.,.,.,.,.,/
O=C(OC1CCCCC1=O)c1cc(Cl)ccc1[N+](=O)[O-] (stereo not drawn),.,.,.,.,45.0,.,39.3
CC(C)N(C(=O)c1nn(C)c2c1CSc1ccccc1-2)C1CCCCC1,.,.,.,.,50,.,.
COc1ccccc1NC1CCCCC1NS(=O)(=O)c1ccccc1 (stereo not drawn),.,.,.,.,43.5,.,.
CCOC(=O)CCCSc1nnc(CCCCCN2C(=O)c3cccc4cccc(c34)C2=O)o1,.,.,.,.,.,.,/
COc1ccccc1NC(=O)c1cc(S(=O)(=O)NC2CCCC2)ccc1F,.,.,.,.,48.2,.,.
CCCc1cc(C(=O)Nc2cccc([N+](=O)[O-])c2)cs1,.,.,.,.,41,.,31
O=C(/C=C/c1ccccc1F)c1cccc([N+](=O)[O-])c1,.,.,.,.,51,.,48
CCC1CN(C(=O)N2CCC(C(=O)NCc3ccco3)CC2)c2cc(C)ccc2O1 (stereo not drawn),.,.,.,.,.,.,/
O=C(Nc1sc2c(c1C(=O)c1ccc(Cl)cc1)CCCC2)c1cccnc1,.,.,/,.,41,.,.
COCCCNC(=O)/C(C#N)=C/c1ccc(F)cc1,.,.,.,.,42.2,.,.
COc1ccccc1N1CCN(C(=O)c2cc3cc(F)ccc3[nH]2)CC1,.,.,.,.,.,.,/
COC(=O)c1ccc(-c2nc3ccccc3[nH]2)cc1,.,.,.,.,.,.,/
Cc1ccc2c(CC(=O)O)coc2c1C,.,.,.,.,41,.,.
Cn1c(-c2ccccc2O)cc2ccccc21,.,.,.,.,48,.,29
COc1cccc(CN2CCN(C(=O)c3ccc(-c4ccccc4)cc3)CC2)c1OC,.,.,.,.,44,.,.
CSc1nnc(-c2cccc(NC(=S)NN)c2)o1,.,.,.,.,49.0,.,.
CCOC(=O)c1oc2ccc(CNC3CCCCC3)c(Cl)c2c1C,.,.,.,.,41,.,.
SMILES,TIM10 inh,SKKanGAS inh,PfHsp90 yeast 2,tim23-1 inh,tim10-1 inh,V-ATPase pHluor,tim10-1 confirm
Cc1ccc(C(=O)OCC(=O)NCC2COc3ccccc3O2)cc1 (stereo not drawn),.,/,.,.,.,.,/
CCOC(=O)c1cnc(-n2nc(C)cc2C)nc1N(C)C,.,.,/,.,.,.,/
Nc1nc(SCc2ccc(Cl)cc2Cl)ns1,.,.,/,.,.,.,/
COc1ccc(-c2csc(NC(=O)C3COc4ccccc4O3)n2)cc1OC (stereo not drawn),.,.,.,.,43,.,.
COc1ccc(CC(=O)N(Cc2ccccc2)c2ccc(C)cc2)cc1OC,.,.,.,.,.,.,/
N#Cc1c(-c2ccccc2)nc(SCC(=O)Nc2ccccc2)[nH]c1=O,/,/,.,/,/,.,/
COc1ccc(-c2cc(C(=O)N3CCCCCC3)c3ccccc3n2)cc1,.,/,.,.,52,.,.
CCC1C(=O)C[C@H]2CCN3C(=O)CCCC1C23 (stereo partly drawn),.,/,.,.,.,.,/
CN1C(=S)N(c2cccnc2)C(=O)/C1=C\c1ccc(N(C)C)cc1,/,.,.,/,/,.,/
O=C(NNC(=S)NC1CCCCC1)c1sc2ccccc2c1Cl,.,.,.,.,50,.,.
OC1(c2ccc(OC(F)F)cc2)CSC(=Nc2cccnc2)N1C1CC1 (stereo not drawn),.,.,.,.,40.6,.,.
C=CCOc1cccc(/C=C2\C(=O)N(Cc3ccc(C)cc3)C(C)=C2C(=O)OC)c1,.,.,.,.,.,.,/
CC1CCC2(CC1)C(Nc1cccc(Cl)c1)=NC(=S)N2CC#N (stereo not drawn),.,.,.,.,43,.,39
O=[N+]([O-])c1cccc(-c2nc(-c3cccs3)c(-c3cccs3)[nH]2)c1,.,.,.,.,.,.,/
Cc1ccc(Nc2n[nH]c(=S)s2)cc1,/,/,/,/,/,.,/
COc1cccc(CNC(=O)CCS(=O)(=O)c2ccccc2Cl)c1,.,/,.,.,.,.,/
COc1cccc(NC(=O)NCCCSC2CCCCC2)c1,.,.,.,.,.,.,/
O=C(c1cc2cc(Cl)ccc2[nH]1)N1CCN(Cc2ccc3c(c2)OCO3)CC1,.,.,.,.,48.8,.,.
N#Cc1c(-c2ccccc2)cc(C2CC2)nc1N,.,.,.,.,41.8,.,.
O=S(=O)(c1ccc2c(c1)OCCO2)N1CCC(n2nnc3cc(F)ccc32)CC1,.,.,/,.,42.0,.,.
CCCCc1ccc(NC(=S)NCc2ccc(OC)cc2)cc1,.,.,.,.,46,.,.
O=C(OCc1cc(=O)n2ccsc2n1)c1ccc(OC(F)F)cc1,.,/,/,.,.,.,/
O=c1[nH]nc(Sc2ccccc2)c(=S)[nH]1,/,/,/,/,/,.,/
CCOc1ccc(C(c2c(C)[nH][nH]c2=O)c2c(C)[nH][nH]c2=O)cc1OC,.,.,.,.,42,.,.
Nc1n[nH]c2c1C1(CCCCC1)Cc1ccccc1-2,.,.,.,.,.,.,/
